Laboratory results: the supplement of paper PMC6555819

How the values were obtained:
Test in all cases: PBM binding z-score (relative to random genomic background probes); higher = stronger binding; sequences stand for … in GC…GCGATTGACAGCGTAGAATGAAGG
[1] = system: FXR:RXRa (NR concentration 270 nM, RXRa partner concentration 90 nM)
Summary of the method: (§1)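 Binding z-scores were set against random background probes. The data came from custom Agilent 4×180K protein-binding microarrays carrying double-stranded probes with 34-nt variable regions, incubated 1 h with ligand-free nuclear receptor dimers. Partner-specific antibodies detected binding, and scanned fluorescence was regression-normalized.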

[2] = system: LXRa:RXRa (NR concentration 270 nM, RXRa partner concentration 90 nM)
Summary of the method: as §1

[3] = system: LXRa homodimer (NR concentration 270 nM)
Summary of the method: as §1

[4] = system: LXRb:RXRa (NR concentration 270 nM, RXRa partner concentration 90 nM)
Summary of the method: as §1

[5] = system: LXRb homodimer (NR concentration 270 nM)
Summary of the method: as §1

[6] = system: PPARa:RXRa (NR concentration 270 nM, RXRa partner concentration 90 nM)
Summary of the method: as §1

[7] = system: PPARg:RXRa (NR concentration 180 nM, RXRa partner concentration 90 nM)
Summary of the method: as §1

[8] = system: PPARg:RXRa 270nM:90nM, anti-RXR (NR concentration 270 nM, RXRa partner concentration 90 nM)
Summary of the method: as §1

[9] = system: PPARg:RXRa 30nM:10nM, anti-RXR (NR concentration 30 nM, RXRa partner concentration 10 nM)
Summary of the method: as §1

[10] = system: PPARg:RXRa 90nM:30nM, anti-RXR (NR concentration 90 nM, RXRa partner concentration 30 nM)
Summary of the method: as §1

Sequence	PBM binding z-score [1]	PBM binding z-score [2]	PBM binding z-score [3]	PBM binding z-score [4]	PBM binding z-score [5]	PBM binding z-score [6]	PBM binding z-score [7]	PBM binding z-score [8]	PBM binding z-score [9]	PBM binding z-score [10]
TATAGTTGGTCACGGAGGTCACACACGACGGGTA	3.47	3.92	3.29	3.47	1.25	4.09	4.49	3.8	1.92	3.19
CAAACTAGGTCACCCGAAGGTCAAAGTCCGCATG	6.1	6.03	4.86	5.07	1.57	6.24	9.64	8	5.77	7.5
CGCACTAGGTCAAGGACAGTGAATCTCCGCACGC	3.09	2.28	0.266	1.46	0.1	4.26	6.58	5.97	3.25	5.37
CCTTACGGGTCACTGACGGGTTATAGCATTTGGA	5.28	3.6	0.0563	3.42	0.119	4.67	4.31	4.28	1.63	2.74
CCTACTGGGCCCTCAGGTCATTGATATCAACGTT	0.913	0.734	0.835	1.2	-0.368	1.5	0.069	1.15	-0.276	0.433
GCTAGTTGGTCAGTATAAGGTCACACACCGGTCG	3.04	2.87	3.48	2.64	0.601	3.23	1.38	2.09	0.612	1.37
CGGACGAGGGCATGAGTTGATAGCAAATGCCGAT	0.265	0.0809	-0.262	-0.154	-0.96	1.01	0.992	0.682	-0.202	0.196
GATACATGGTCAAGGCCAGAGTACGCGTATTGAT	-0.39	-0.622	-0.276	-0.463	-0.821	-0.215	0.872	0.016	0.162	0.303
ATCTCTAGGTAAAGTTAAGTGAAAGATCGATAGA	0.787	0.68	0.216	0.185	0.709	0.332	0.903	1.19	0.64	1.04
GCGACTGGGGCAAAGCAGCTTACCATAAGGTTGG	-0.808	-0.965	-0.698	-0.42	-1.09	0.229	1	1.18	-0.326	0.688
CAAACTACGTCACGAAAGGTCAAAGTCGAATGAC	5.17	6.32	6.22	5.7	2.44	5.11	3.01	4.1	1.58	3
CCTCGGACGACAGAAGGTCAGAGCTGTCCGCTTT	1.1	1.53	0.0414	1.18	-0.358	1.83	-0.153	-0.0801	-1.06	-0.472
ACTTACGGGTCAACGAGATTATAGCACGCGTATA	6.86	4.16	0.415	3.82	1.09	5.71	5.29	5.21	2.2	4.07
TCTCAGAGGACACGAAAGGTCAGAGCTCGACATC	3.13	4.15	3.56	3.12	0.409	3.52	1.66	3.01	3.08	2.85
GCTGCTACGTCAGGTTGGTCAGCTAACGGGTACG	-0.416	-0.646	-0.592	-0.968	-0.619	-0.713	-0.0701	-0.954	-0.756	-0.888
CTACCAAGGTGAACGAGGTCGTTGATTACTATTC	1.79	1.81	0.142	2.09	-0.207	2.82	1.45	1.48	0.4	0.896
TCTGCTAGTTCAGTTGGTCAGCTAACGAGCTGCC	-0.661	-0.0879	-0.708	-0.52	0.193	0.1	-1.03	0.545	1.27	0.794
ATATGTAGGTTATCGGGTCATTTAGTTTGCGCAT	3.57	3.18	2.41	3.28	1.19	4.9	7.59	6.1	3.69	5.91
CCTACTGGGTCAAAAAGGTCATTGATGCCGATAA	5.59	5.57	4.15	5.29	1.01	5.73	7	6.52	4.03	5.73
TGTCATAGTTCAAAGGTAACGTAAGTATCCACAC	4.03	4.22	1.04	2.89	0.786	4.17	5.59	5.56	2.89	4.8
AGTCAAAGTTCACAAGGTAACGTAAGATTCAGCT	6.12	5.7	3.55	3.65	1.1	4.75	6.96	6.42	3.67	5.78
CTCGAAAGGTCGTGCTCAGGTCAGTATACCAAAC	5.86	5.15	1.44	4.15	0.558	5.2	3.19	4.09	1.06	2.7
ACTAGTTGGTCAGCTGAGGACACACACAATTCGG	1.67	-0.161	-0.165	0.0976	0.0569	0.0805	0.997	-0.202	-0.228	-0.243
ACTAGTTGGTCAGCTGATGTCACACACAATTCGG	0.0768	-0.317	-0.115	0.235	-0.112	0.0483	0.943	0.0634	0.0518	0.0179

Sequence	PBM binding z-score [1]	PBM binding z-score [2]	PBM binding z-score [3]	PBM binding z-score [4]	PBM binding z-score [5]	PBM binding z-score [6]	PBM binding z-score [7]	PBM binding z-score [8]	PBM binding z-score [9]	PBM binding z-score [10]
GCGACTGGGGCAAAGCAGGTGACCATAAGGTTGG	-0.334	-0.7	-0.835	-0.574	-1.48	1.09	0.993	1.27	-0.349	0.239
AATAAAGGGTCACTAGGCCAGAGTAGGTACGAAT	6.74	5.35	1.44	4.42	1.27	6.36	8.19	6.96	3.48	6.22
GGAAAGAGGGCATTCGAGTTGATAGCATGGCGAT	1.74	2.82	0.148	1.13	0.213	1.92	0.905	1.19	0.366	0.958
TCTCGGAGGACAAGAAAGGTCAGAGCTCGACATC	2.65	3.41	2.12	2.65	-0.275	3.37	0.803	2.26	2.52	2.37
CTCGAAAGGTCGTGCTCAGGTGCGTATACCAAAC	4.69	3.72	0.109	2.86	-0.0235	4.57	1.84	3.16	0.473	2.05
CGACAAAGTTCAAGGTAACGTAACAGAAAGCAGC	5.84	5.54	1.97	3.29	0.658	4.63	3.59	4.67	1.47	3.46
CAAACTAGGTCACAGAGTTCAAAGTCCGTGCGTA	6.27	6.12	7.46	4.98	0.834	6.05	9.65	7.78	6.58	8.06
TCTTGTAGATCAAACGTTAAGAAAGCCGAAGCCT	0.211	0.363	-0.0781	0.18	-0.0447	0.988	0.748	3.17	3.27	3.48
CGTCCAAGGTCAATGCTAGGTCAGTCAAAGCATT	6.9	5.33	3	4.39	0.815	4.98	4	4.84	1.11	3.32
TATACAGGTTCAAAGGCCAGAGTACGAATGTCGA	3.17	4.13	2.06	2.27	1.19	3.41	2.89	3.54	1.9	2.88
ACTAGCAGGCCAAGTTTTGGTCACTCAAACAAAG	-0.294	-0.403	-0.274	-0.34	-0.558	-0.0813	-0.156	-0.261	-0.692	-0.457
TCTATTAGTTGAAAGGCAACCGACGAGTCCGTTT	0.518	0.929	0.254	0.901	0.728	1.12	0.475	2.96	4.06	3.42
TCTCAAAGTTCAAAGGTAACGTAAGTATCCACAC	6.76	6.41	5.13	4.82	2.02	5.43	4.77	5.77	5.16	5.6
TCATATAGGTAATACACGTGAAAGTCGGCATCTA	1.26	0.929	0.413	1.06	0.455	1.13	1.1	2.03	3.93	2.92
AGAACGAGGGCTCGCTGAGTTGATAGCAGAGTAG	-0.628	-0.88	-0.835	-0.918	-1.31	-0.747	0.239	-0.824	-0.528	-0.552
TCTTGTAGATCAATCGAGGTTAAGAAAGTGCGCT	1.32	3.01	0.075	1.49	0.176	1.73	-0.311	1.51	2.7	2.4
CCTAGTTGGTCAGGAGGTCACGCACCGGATATGA	4.29	4.22	2.24	3.81	0.661	4.65	4.41	4.64	2.02	3.5
CATACAGGGCCAGCTAGGCCAGAGTAGGGACGGC	-0.56	-0.822	-0.918	-1.15	-0.413	-0.817	0.311	-0.829	-0.392	-1
CGCGAAAGGTCGGTTGAGGTGAGTATACGGATAA	2.66	1.81	-0.0594	1.38	-0.0248	2.75	0.872	1.45	0.235	0.88
AGAACGAGGGCACGCGGAGTTGATAGCAGAGTAG	0.925	0.696	-0.442	0.259	-1.01	2.58	2.36	1.91	0.448	1.26
CAGCCTAGGTCAGGGACAGTATAGGAGGAACGTT	1.72	1.1	-0.189	0.879	-0.664	2.34	1.26	1.07	0.251	0.563
ATATGTAGGTTTCATCCGGGTCATTCAGGCTATG	1.4	1.72	0.315	2.07	0.658	3.09	2.23	2.17	0.721	1.43
GCTGCTAGGTCAATTGATGGTCAGCTAAAGCTCG	2.8	2.21	-0.0789	1.47	0.292	2.93	1.36	1.87	-0.0907	1.18
TCTAGTTGGTCAAAGGTCACACAGTCGAAATGCG	6.26	5.83	4	5.36	1.46	6.64	11.6	9.15	10	11.1
